Activity calls are given as the source filed them. The rule behind the calls is not given here.
Tested on: HIV-1 nucleocapsid protein NCp7 (binding to TG oligonucleotide)
Experiment: HIV Nucleocapsid (AID 346);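 note: potency is for inhibitors that block NC binding and lower polarization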
Settings: HIV-1 NC / fluorescein-TGTGTGTG probe, fluorescence polarization
Summary of the method: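 HIV-1 NC (100 nM) binding to fluorescein-labelled ssDNA TG4xF (10 nM) in Hepes pH 7.5, 250mM NaCl, 1uM ZnCl2, TCEP and 2-mercaptoethanol; compounds pin-transferred, 1 hr room temperature, fluorescence polarization read on CCD imager.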
Potency is the fitted concentration of half-maximal effect.

Structure (SMILES)	Potency
CNc1ncnc2ccc(-c3ccc4c(c3)OCO4)cc12	> 20 µM (inactive)
c1cncc(CNc2cc(-c3ccoc3)ncn2)c1	> 20 µM (inactive)
Cc1ccccc1-c1nccc(Nc2ccc(F)cc2)n1	> 20 µM (inactive)
CN1CC[C@@]2(CCCN(S(=O)(=O)c3ccccc3)C2)C1	> 20 µM (inactive)
CN(C)c1ncc2nc(-c3ccccc3)c(=O)n(C)c2n1	> 20 µM (inactive)
CN(C)c1nc(-c2cccnc2)nc2ccccc12	> 20 µM (inactive)
N#CCCn1c(=O)cnc2cnc(Nc3ccccc3)nc21	> 20 µM (inactive)
COc1ccccc1CN1CC[C@@]2(CCCN(C(=O)c3cc(C(F)(F)F)cc(C(F)(F)F)c3)C2)C1	> 20 µM (inactive)
COc1ncc2nc(C)c(=O)n(CCC#N)c2n1	> 20 µM (inactive)
CCNc1ncc2ncc(=O)n(C3CC3)c2n1	> 20 µM (inactive)
N#Cc1cccc(-c2ccc3ncnc(NCc4ccccc4)c3c2)c1	> 20 µM (inactive)
O=C(c1cnccn1)N1CCC2(CCN(Cc3cc(C(F)(F)F)cc(C(F)(F)F)c3)CC2)CC1	> 20 µM (inactive)
COCCn1c(=O)c(-c2ccccc2)nc2cncnc21	> 20 µM (inactive)
COc1ccc(-c2nc3cnc(Nc4cccc(OC)c4)nc3n(C)c2=O)cc1	> 20 µM (inactive)
COc1ccc(C(=O)N2CCC3(CCCN(C)C3)CC2)cc1	> 20 µM (inactive)
O=c1c(-c2ccc(F)cc2)nc2cnc(Oc3ccccc3)nc2n1Cc1cccs1	> 20 µM (inactive)
O=C(c1ccncc1)N1CCC2(CC1)CCN(c1ccccc1)CC2	> 20 µM (inactive)
CN1CCC2(CC1)CCN(C(=O)c1cc(C(F)(F)F)cc(C(F)(F)F)c1)CC2	> 20 µM (inactive)
CC(=O)NCCNc1nc(-c2ccc(N(C)C)cc2)nc2ccccc12	> 20 µM (inactive)
Cc1cccc(CNc2ncncc2-c2cccc(C#N)c2)c1	> 20 µM (inactive)

Structure (SMILES)	Potency
CN1CCN(c2ncnc3ccc(-c4ccc5c(c4)OCO5)cc23)CC1	> 20 µM (inactive)
COc1ccccc1CNc1ccnc(-c2cccc(C#N)c2)n1	> 20 µM (inactive)
O=C(Nc1cccc(F)c1)N1CC2(CCN(C(=O)c3cc(C(F)(F)F)cc(C(F)(F)F)c3)CC2)C1	> 4 µM (inactive)
Cc1noc(C)c1-c1ccc2ncnc(N(C)C)c2c1	> 20 µM (inactive)
Cc1noc(C)c1-c1nc(NCc2cccs2)c2ccccc2n1	> 20 µM (inactive)
COCC(=O)N1CCC2(CCCN(Cc3nccs3)C2)CC1	> 20 µM (inactive)
O=C(c1ccco1)N1CCC2(CC1)CCN(c1ncccn1)CC2	> 20 µM (inactive)
CC(=O)N1CCC2(CC1)CCN(C(c1ccccc1)c1ccccc1)CC2	> 20 µM (inactive)
CCNc1ncc2nc(C)c(=O)n(Cc3cccs3)c2n1	> 20 µM (inactive)
COc1ccccc1-c1ccc2ncnc(N(C)C)c2c1	> 20 µM (inactive)
CN(C)c1ccc(-c2nc(NCCc3cnc[nH]3)c3ccccc3n2)cc1	> 20 µM (inactive)
CN(C)c1ccc(-c2nc(Nc3ccncc3)c3ccccc3n2)cc1	> 20 µM (inactive)
Cc1nc2cnc(N3CCNCC3)nc2n(CCC#N)c1=O	> 20 µM (inactive)
CNc1ccnc(-c2ccccc2OC)n1	> 20 µM (inactive)
COc1cccc(-c2ccc3ncnc(Nc4ccccc4)c3c2)c1	> 20 µM (inactive)
COc1ccc(-c2nc3cnc(N4CCOCC4)nc3n(-c3ccc(OC)cc3)c2=O)cc1	> 20 µM (inactive)
COc1ccc(NC(=O)N2CC3(CCN(C(=O)c4ccco4)CC3)C2)cc1	> 20 µM (inactive)
CC(C)NC(=O)N1CCCC2(CCN(C(=O)c3csnn3)CC2)C1	> 20 µM (inactive)
CN(Cc1ccco1)c1ncncc1-c1ccoc1	> 20 µM (inactive)
N#Cc1cccc(-c2nccc(-n3ccnc3)n2)c1	> 20 µM (inactive)

From PubChem BioAssay (NCATS)
